According to PubChem BioAssay AID624329 (National Center for Advancing Translational Sciences (NCATS), 2012):
Results filed as inconclusive are left out. A number with no mark means an inactive call. Calls of active or inactive are those of the source. Calls come from the whole dose curve; as a rule, active = well fitted curve in the direction sought with a large enough effect; inconclusive = small, poorly fitted or top-dose-only effect; inactive = flat fitted curve, though single readings scatter.

Experiment: Quantitative high throughput screen for delayed death inhibitors of the malarial parasite plastid: Hit Validation with 3D7 at 48 hr using Flow Cytometry
Conditions: P. falciparum 3D7 growth, flow cytometry SYBR/MitoTracker; fraction of growth remaining: at 50 µM (top of the series)
From the text: The goal of this screen is to discover new antimalarial compounds that act by inhibiting the development of the apicoplast organelle in the malarial parasite Plasmodium falciparum. Some antibiotics, such as azithromycin and tetracycline, are known to interfere with the apicoplast translational machinery, and have a potent antimalarial effect. […] We developed a cell-based quantitative high throughput screen that leverages this "delayed death" phenotype to enrich for compounds that target the apicoplast. To detect small molecules that cause the delayed death phenotype, erythrocytes infected with firefly luciferase-expressing parasites were incubated with compounds for either one or two generations, corresponding to 48 and 96 hours, respectively. Growth inhibition was detected by a decrease in luciferase activity. Compounds that inhibited parasite growth in the second generation at least five-fold more potently than in the first generation were defined as delayed death inducing. These compounds were selected for confirmatory screening using a flow cytometry based assay. This hit validation assay used the 3D7 cell line and measured at 48 hours. NIH Molecular Libraries Probe Production Network [MLPCN] NIH Chemical Genomics Center [NCGC] MLPCN Grant: R21 NS059500 Assay Provider: David Fidock and Eric Ekland, Columbia University
Test compounds were diluted in 20 microliters of complete media (RPMI 1640 with 0.5% w/v Albumax (GIBCO), 24 mM sodium bicarbonate (Sigma) and 10 ug/mL gentamycin (Gibco)) in clear 384-well plates (Greiner). All liquid handling was conducted using a Bio Tek Precision 2000 pipetting system. Twenty microliters of infected erythrocytes, 0.2% parasitemia (for 48 hour time points) or 0.1% parasitemia (for 96 hour time points) were added to the compound dilutions (1% hematocrit, final concentration; 40 microliters, total culture volume). The assay plates were incubated for 48 hours, or 96 hours, at 37 masculine C in a humidified chamber (Billups- Rothenberg, Del Mar, CA, USA), gassed with 5%CO2/5%O2/ 90%N2. After one generation (48 hours), 5 microliters of culture were harvested and transferred to a second 384 well plate for fluorescent staining. Samples were stained with 30 microliters of 2 x SYBR Green I (Invitrogen) and 150nM MitoTracker Deep Red (Invitrogen) diluted in 0.9% NaCl, 0.2% dextrose (Baxter) supplemented with 2.5% Fetal Calf Serum (Gibco) (saline/FCS). Mature erythrocytes lack nuclei and mitochondria, therefore only parasitized erythrocytes retain the SYBR Green I and MitoTracker Deep Red. After 30 minutes at 37 masculine C, the stained cells were diluted in an additional 60 microliters of saline/FCS. The samples were harvested directly from the 384 well plate using a Hypercyt High Capacity Flow Platform (Intellicyt) paired with a C6 Flow Cytometer (Accuri). The flow cytometry files were analyzed using FlowJo software (FlowJo).

Row | SMILES | fraction of growth remaining | Potency
1 | c1csc(CNc2ncnc3nc[nH]c23)c1 | 0.572 | 
2 | CCCc1c(CC)c(=N)c2ccccc2n1C |  | 6.48 µM (active)
3 | COc1ccc2cc3cc(C(=O)Nc4ccc5c(c4)OCO5)oc3nc2c1 |  | 48.3 µM (active)
4 | CCc1nc(SCC(=O)Nc2ccc(N(C)C)cc2)n[nH]1 |  | 0.4 µM (active)
5 | COc1ccccc1N1CCN(CCC(=O)Nc2ccc(F)cc2)CC1 |  | 18.3 µM (active)
6 | O=C(NCc1cccnc1)c1ccc(NS(=O)(=O)c2ccccc2)cc1 |  | 30.9 µM (active)
7 | CCOc1ccc(S(=O)(=O)Nc2cc(S(=O)(=O)N(CC)CC)ccc2N2CCCC2)cc1 |  | 12.5 µM (active)
8 | CCCCN(CCCNC(=O)c1ccc(CS(=O)(=O)c2ccc(OC)cc2)o1)Cc1ccccc1 | 0.163 (active) | 
9 | COc1cccc(CN2CCN(c3nc4nonc4nc3N3CCCCC3)CC2=O)c1 |  | 5.55 µM (active)
10 | Cc1c(F)c(N2CCNC(C)C2)cc2c1c(=O)c(C(=O)O)cn2C1CC1 (stereo not drawn) |  | 5.98 µM (active)
11 | CCOC(=O)c1ccc2c(c1)n(CC)c(/C=C/N(C)c1ccccc1)[n+]2CC |  | 1.52 µM (active)
12 | CC1=Nc2cc(C(=O)N3CCCC3)ccc2Sc2ccc(C)cc21 | 0.151 (active) | 
13 | CC(=O)NC[C@@H]1CN(c2ccc(N3CCOCC3)c(F)c2)C(=O)O1 | 0.835 | 
14 | Cc1ccc(CN2CCC(n3nccc3NC(=O)c3ccccc3C)CC2)o1 | 0.498 (active) | 
15 | O=C(CNC(=O)C1CCCCC1)OC(C(=O)c1ccccc1)c1ccccc1 (stereo not drawn) | 0.652 | 
16 | COc1ccc(NC(=S)N2CCC(Cc3ccccc3)CC2)cc1OC |  | 46.5 µM (active)
17 | O=C(CSc1ccc(-c2cccnc2)nn1)Nc1ccccc1C(F)(F)F |  | 12.4 µM (active)
18 | Cc1ccc(S(=O)(=O)Nc2ccc(C(=O)Nc3ccncc3)cc2)cc1 |  | 26.3 µM (active)
19 | CO[C@@H]1[C@@H](OC2OC(C)C(OC3CC(C)(O)C(OC(=O)CC(C)C)C(C)O3)C(N(C)C)C2O)[C@@H](CC=O)C[C@@H](C)C(=O)/C=C\C2O[C@H]2C[C@@H](C)OC(=O)C[C@H]1OC(C)=O (stereo partly drawn) |  | 2.95 µM (active)
20 | CCCc1cc(=O)oc2cc(OC(C)C(=O)NCc3ccccn3)c(Cl)cc12 (stereo not drawn) |  | 16.9 µM (active)
21 | Clc1ccc(-c2c[n+](Cc3ccc(Cl)cc3Cl)c3n2CCCCC3)cc1 |  | 5.64 µM (active)
22 | N#Cc1cccc(NC(=O)Cn2c3[n+](c4ccc(C(F)(F)F)cc42)CCCCC3)c1 |  | 19.9 µM (active)
23 | CCCCOc1ccc(N2C(N)=NC(N)=NC23CCCCC3)cc1 |  | 22.2 µM (active)
24 | CCC(=O)OC1C(N(C)C)CC(C)O[C@H]1O[C@H]1[C@H](C)[C@@H](O[C@H]2CC(OC)[C@@H](O)C(C)O2)[C@H](C)C(=O)O[C@@H](CC)[C@](C)(O)[C@@H](O)[C@H](C)C(=O)[C@@H](C)C[C@]1(C)O (stereo partly drawn) | 0.768 | 
25 | CCCCN(CCCNC(=O)C1CCN(C(=O)c2cc3sccc3n2C)CC1)Cc1ccccc1 |  | 9.82 µM (active)
26 | CCOc1ccc(NC(=O)C[n+]2ccc(N(C)C)cc2)cc1 |  | 25.8 µM (active)
27 | COc1ccc2c(ccc[n+]2CC(=O)c2ccccc2)c1 |  | 9.29 µM (active)
28 | Cc1ccc(-n2c(-c3ccc(Cl)cc3)c[n+]3c2CCC3)cc1 |  | 4.64 µM (active)
